From PubChem
Sampled rows, rich in hits. Any-hit rate of the full collection: about 1.3%.
eLon inh = inhibits E. coli Lon protease; purified E. coli Lon protease, fluorescence polarization; inhibition, % at 7.94 µM; hit rate 0.42% among 360,000; AID 602123; in the data active = inhibition above about 13%, passing the limit was not always enough;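 note: 0% = enzyme with probe and DMSO and 100% = no enzyme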
Bcl-xL primary = Bcl-xL (human) inhibition; inhibition, % at 10.9 µM; AID 2129; GST-Bcl-xL / FITC-Bim BH3 peptide fluorescence polarization; hit rate 0.7% among 320,000;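 active = inhibition above the mean of all tested compounds plus 3 SD, cutoff set per campaign, cut at about 30% in these data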;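 note: 0% = DMSO wells and 100% = unlabeled Bim-BH3 peptide competitor; inhibitors lower millipolarization by displacing the labeled peptide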
Target sequence (Q07817 whole entry, looked up): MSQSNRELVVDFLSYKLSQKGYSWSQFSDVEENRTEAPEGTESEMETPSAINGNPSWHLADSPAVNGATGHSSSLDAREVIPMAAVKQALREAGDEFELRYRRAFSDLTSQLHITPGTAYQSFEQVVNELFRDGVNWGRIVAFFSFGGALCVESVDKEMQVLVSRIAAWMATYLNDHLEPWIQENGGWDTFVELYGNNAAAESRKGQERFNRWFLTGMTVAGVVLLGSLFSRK
MEX-5 binding = C. elegans MEX-5 TCR-2 RNA binding activity; Q9XUB2; MEX-5/FITC-TCR2 RNA binding, fluorescence polarization; active compounds read low; activity score (negative = inhibition of binding), % at 10 µM; hit rate 0.38% among 300,000; AID 1832;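 active = inhibition past about -25% in most replicates, and total fluorescence under double the plate's negative control median, limit read from the data; inconclusive = replicates evenly split on the limit, or fluorescence at least double controls; inactive = too little inhibition in most replicates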;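 note: 0% = DMSO and -100% = 5 µM competing unlabeled TCR2 RNA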
GLD-1 RNA inh = GLD-1-TGE RNA interaction inhibition (C. elegans). Q17339. purified GLD-1 + fluorescein TGE RNA, fluorescence polarization. inhibition, % at 5.96 µM. hit rate 0.44% among 320,000;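 active = percent inhibition above a per-plate cutoff, the plate mean of test compounds plus 3 SD, cut at about 30% in these data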;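 note: 0% = DMSO wells with GLD-1 and probe and 100% = wells lacking GLD-1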
EBV gp42 block = inhibitors of Epstein-Barr virus glycoprotein 42. Fluorescence polarization binding assay, mP read-out. inhibition, % (tested at 21.74 µM). hit rate 0.42% among 220,000. Q1HVG2. AID 1085; in the data active = inhibition above about 50%
Target sequence (Q1HVG2 whole entry, looked up): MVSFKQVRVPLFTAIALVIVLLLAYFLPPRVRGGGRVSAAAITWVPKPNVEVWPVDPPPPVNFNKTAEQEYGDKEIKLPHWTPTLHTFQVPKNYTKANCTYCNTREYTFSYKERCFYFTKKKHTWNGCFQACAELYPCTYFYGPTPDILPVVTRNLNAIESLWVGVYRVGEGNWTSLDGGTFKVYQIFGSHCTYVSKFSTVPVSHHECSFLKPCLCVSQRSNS
GLD1 RNA confirm = confirmation of C. elegans GLD-1 TGE RNA binding inhibitors; shares compounds with GLD-1 RNA inh; GLD-1/FL-TGE RNA fluorescence polarization, biochemical; inhibition, % at 5.96 µM; hit rate 10% among 550; AID 2459;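 active = average inhibition across triplicates above the hit cutoff set in the primary screen, cut at about 32% in these data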;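 note: 0% = GLD-1 with RNA probe and DMSO and 100% = wells lacking GLD-1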
* hit, by the source's call; ? = inconclusive; nt = not tested or not shown.

SMILES	eLon inh	Bcl-xL primary	MEX-5 binding	GLD-1 RNA inh	EBV gp42 block	GLD1 RNA confirm
CC(C)N1CC2=C(OC(N)=C(C#N)C2c2cccnc2)/C(=C/c2cccnc2)C1 (configuration not stated)	4.7	45.0*	nt	38.7*	20.1	4.6
Nc1cccc2c1C(=O)N(Cc1cccc(Cl)c1)C2=O	25.8	22.0	-10.2	32.0*	46.0	38.8*
CCC12OC(=N)C(C#N)(C1C)C(C#N)(C#N)C(c1ccccc1)O2 (configuration not stated)	1.3	20.9	-10.4	32.8*	8.9	-0.6
COc1cccc(CCN2CCC(CNS(=O)(=O)c3cc(-c4cc(C)no4)ccc3C)CC2)c1	-2.3	0.7	3.8	-0.4	nt	nt
O=C(Nc1ccc(F)c(Cl)c1)Nn1cnnc1	1.9	1.9	2.1	-4.9	nt	nt
Cc1ccc(Nc2nc(N)c3ccccc3n2)cc1C	-6.6	nt	-2.8	nt	nt	nt
CC(/C=C/c1ccc(N(C)C)cc1)=N\N=C1\NC(=O)CC(C(=O)Nc2ccccc2)S1 (configuration not stated)	-54.0	-8.5	3.9	33.0*	-83.2	-83.3
CCOC(=O)c1sc(=S)n(-c2ccc3c(c2)OCO3)c1N	-7.3	106.3*	1.3	49.4*	-17.6	-8.1
O=C(CN(C1CCCCC1)C1CCCCC1)N1CCc2ccccc2C1	-4.0	6.0	0.5	39.2*	-1.1	-0.4
CCCCCCc1cc2cc(S(=O)(=O)c3ccc(C)cc3)c(=O)oc2cc1O	0.1	5.5	2.2	39.3*	-4.6	-3.9
CCCN1CCN(CC(=O)Nc2nncs2)CC1	-6.5	0.9	-0.2	11.4	nt	nt
Cc1nc(C(F)(F)F)ccc1C(=O)N1CCCCCC1(C)C(=O)NCC(C)C (configuration not stated)	2.4	nt	nt	nt	nt	nt
O=c1/c(=C/c2cn(-c3ccccc3)nc2-c2ccc(F)cc2)sc2nc3ccccc3n12	nt	nt	nt	nt	-33.6	nt
COc1ccc(S(=O)(=O)NC(=O)C2(C)CCN2C(=O)c2cccc(F)c2)cc1 (configuration not stated)	-7.8	nt	nt	nt	nt	nt
CCCCCCNc1c(C(=O)OCC)c(=O)[nH]c2ccccc12	2.3	-4.2	-1.2	-2.5	5.5	nt
COc1ccc(NC(=O)CN(C)C(C)C(=O)NC(=O)NC2CCCCC2)cc1 (configuration not stated)	4.9	-5.8	0.6	3.5	nt	nt
CCOc1cccc(=O)c2c(C)n(C)c(C)c12	11.5	25.6	-7.3	40.0*	2.3	-4.0
O=C(NCc1ccccc1)C1Nc2ccc(OC(F)(F)F)cc2C2C=CCC12 (configuration not stated)	-13.6	0.6	-1.7	1.4	nt	nt
O=C(CN1CCc2ccccc21)NCc1ccc2c(c1)OCO2	1.4	5.7	0.5	-4.1	-16.6	nt
O=C(O)c1ccc2c3c(ncnc13)-c1ccccc1C2=O	nt	71.7*	?	59.9*	76.0*	44.8*
Cc1cc2cc(CNC(=O)c3ccc4c(c3)OCO4)ccc2n1C	25.0*	33.2*	-0.5	43.6*	-0.6	6.3
CCOc1ccc(CCNC(=O)c2cn(C)c3ccc(S(=O)(=O)N4CCOCC4)cc3c2=O)cc1OCC	-5.0	4.5	-3.1	-1.6	nt	nt
N#CC1=C(N)C2=CCCC[C@H]2[C@H](c2cccc(F)c2)C1(C#N)C#N	3.2	44.1*	-14.2	37.3*	29.0	1.4
Cc1ccccc1OCC(=O)N/N=C1\CC(=O)CC(C)(C)C1	3.5	4.3	-1.9	27.5	nt	nt
COc1ccc(/C=C(\CC(=O)O)c2nc3ccccc3s2)cc1O	4.6	7.0	2.1	55.0*	7.2	39.1*
SMILES	eLon inh	Bcl-xL primary	MEX-5 binding	GLD-1 RNA inh	EBV gp42 block	GLD1 RNA confirm
Cn1nc(-c2ccccc2)cc1NS(=O)(=O)c1ccc(C#N)cc1	-6.4	99.7*	-1.1	60.8*	-1.4	0.5
Cc1ccc(/C=C/C(=O)O)cc1S(=O)(=O)N1CCc2ccccc2C1	2.7	-0.4	2.0	0.3	-9.8	nt
CC1(C)CC(=O)C2=C(C1)Nc1ccccc1NC2c1ccc(F)cc1 (configuration not stated)	3.5	46.1*	-1.1	34.8*	nt	0.4
O=C(O)c1ccc(Cl)c2c1C1C=CCC1C(c1ccccn1)N2 (configuration not stated)	nt	85.1*	-67.5*	38.8*	27.6	20.8
Clc1ccc(SCc2cn3ccccc3n2)cc1	-0.2	2.5	1.6	1.2	-18.7	nt
CCCCC1CCC(C(=O)N(CCCC)c2c(N)n(CCCC)c(=O)[nH]c2=O)CC1 (configuration not stated)	5.7	1.4	0.0	3.2	nt	nt
COCC(=O)NCc1ccc2c(c1)cc(C)n2C	11.4	30.1	-1.4	35.6*	14.8	13.8
CCCCNc1c(N)n(CCCC)c(=O)[nH]c1=O	nt	36.4*	?	37.2*	37.9	79.0*
O=C(CN1CCCCCCC1)Nc1cc(Cl)cc(Cl)c1	11.8	2.6	4.6	32.8*	-9.4	2.7
O=C(Nc1ccc2nc(-c3ccco3)c(-c3ccco3)nc2c1)N1CCN(c2ccccn2)CC1	10.1	50.8*	-30.2*	33.9*	-2.5	-1.2
CCC1OC2(C)OC(=N)C1(C#N)C(C#N)(C#N)C2c1ccccc1 (configuration not stated)	-20.6	60.3*	-9.4	44.0*	-13.6	-0.8
Cn1cc(/C=N\O)nc2c(=O)n(-c3ccccc3)c(=O)nc1-2	-1.6	36.4*	-14.2	35.2*	-15.5	8.2
CO/N=C\Cc1oc(=O)c(NC(=O)c2ccccc2)cc1C(=O)OC	7.3	36.0*	0.4	36.6*	-23.1	-10.1
CNc1ccccc(-c2ccc3ccccc3n2)c1=O	2.0	48.5*	-2.8	34.8*	19.4	-5.3
COc1ccc(Cc2c(-c3ccc(Cl)cc3)nc3cc(C)c(Br)c(C)n23)c(C)c1	-2.7	nt	nt	nt	nt	nt
Cc1ccc(C2Nc3ccccc3NC3=C2C(=O)CC(C)(C)C3)c(O)c1 (configuration not stated)	3.5	47.1*	-4.4	51.1*	nt	1.2
CCn1cc(CN2CCC(n3nccc3NC(=O)CCOc3ccccc3)CC2)c(C)n1	-11.4	0.1	-3.4	4.4	nt	nt
Nc1n[nH]c2cc(=O)n(-c3cccc(C(F)(F)F)c3)nc12	-3.9	43.2*	-19.0	39.2*	28.3	21.3
Cc1ccc(CNCC(=O)Nc2ccc(N3CCOCC3)cc2)cc1	3.6	3.3	-0.9	-1.8	0.6	nt
CC(=O)Nc1c2c3c(cccc3n(C)c1=O)C(=O)c1ccccc1-2	9.4	47.1*	-6.8	32.0*	9.4	8.2
Cc1ccc(CS(=O)(=O)Cc2ccc(C(=O)NC3CC3)o2)cc1	5.1	4.0	0.1	33.0*	nt	-8.4
COc1ccccc1NC(=O)c1cc2cc(Br)ccc2cc1O	-3.7	2.7	0.1	9.0	-6.1	nt
CS(=O)(=O)N(CCC(=O)O)Cc1ccccc1	0.0	4.6	1.0	37.0*	-9.3	-3.2
